# In PubChem BioAssay (EPA / NIEHS):
# Activity calls are given as the source filed them. Rule for the calls, unless noted: active = hit-call score of the fitted dose curve at least 0.9, where 1 is the maximum; inactive = score below 0.9.
# Test system: not listed separately
# Test: CCTE_Deisenroth_H295R-HTRF_384WELL_TESTOSTERONE: CCTE's H295R-HTRF Assay Evaluation of Testosterone Concentration, Deisenroth Lab (AID 2284373)
# Settings: actives raise or lower the signal
# Protocol: CCTE_Deisenroth_H295R-HTRF_384WELL assay is a cell-based, multiplex-readout assay that uses H295R, a human adrenocortical carcinoma cell line, with measurements taken at 48 hours after chemical dosing in a 384-well microplateCCTE_Deisenroth_H295R-HTRF_384WELL_TESTOSTERONE is one of 3 assay components calculated in the CCTE_Deisenroth_H295R-HTRF_384WELL assay (2 hormones and 1 viability components). It is designed to make measurements of hormone induction, a form of inducible reporter, as detected with Homogenous Time Resolved Fluorescence immunoassay technology.This assay endpoint, CCTE_Deisenroth_H295R-HTRF_384WELL_TESTOSTERONE, was analyzed with bidirectional fitting relative to DMSO as the negative control and baseline of activity. Using a type of inducible reporter, gain or loss-of-signal activity using Homogenous Time Resolved Fluorescence technology was used to understand synthesis of testosterone in the H295R cell line at 48hr of chemical exposure. To generalize the intended target to other relatable targets, this assay endpoint is annotated to the steroid hormone intended target family, where the subfamily is androgens.
# (§1) Standard operating procedures for the cell culture medium, maintenance, expansion, and cryopreservation of the NCI-H295R adrenocortical carcinoma adherent cell line were adopted directly from guideline specifications7,13. The assay workflow follows a three-day protocol consistent with the paradigm defined in OECD TG 456 and U.S. EPA OCSPP Guideline 890.1550. On day 0, cells are plated in 384-well microplates and acclimated for 24 hours. On Day 1, test chemicals are dispensed into separate 384-well microplates in a nine-point 2X dilution series (0.002 - 200 uM). […] Fluorescent endpoint measurements are conducted with a microplate reader equipped with an HTRF-compatible filter set (ex: 320 (10) […]; em: 620 (10) and 665 (10) nM). […] After collecting conditioned medium samples on Day 3, the viability assay is immediately performed and luminescence readings measured on a microplate reader. […]
Structure (SMILES),outcome,AC50
CCSC(=O)N1CCCCCC1,inactive,–
CC(C)(C)C(=O)C(Oc1ccc(Cl)cc1)n1cncn1 (stereo not given),–,8.94 µM (active)
CCCCC(C#N)(Cn1cncn1)c1ccc(Cl)cc1 (stereo not given),inactive,–

# Test system: not listed separately
# Test: CCTE_Deisenroth_H295R-HTRF_384WELL_CTOX: Cytotoxicity Assessment in CCTE's H295R-HTRF Assay, Deisenroth Lab (AID 2284380; active = hit-call score of the fitted dose curve at least 0.9, where 1 is the maximum)
# Settings: not given
# Protocol: CCTE_Deisenroth_H295R-HTRF_384WELL assay is a cell-based, multiplex-readout assay that uses H295R, a human adrenocortical carcinoma cell line, with measurements taken at 48 hours after chemical dosing in a 384-well microplateCCTE_Deisenroth_H295R-HTRF_384WELL_CTOX is one of 3 assay components measured in the CCTE_Deisenroth_H295R-HTRF_384WELL assay (2 hormones and 1 viability components). It is designed to make measurements of adenosine triphosphate (ATP), a form of viability reporter, as detected with luminescence intensity signals by CellTiter-Glo 2.0 cytotoxicity assay technology.This assay endpoint, CCTE_Deisenroth_H295R-HTRF_384WELL_CTOX, was analyzed in the positive fitting direction relative to DMSO as the negative control and baseline of activity. Using a type of viability reporter, loss-of-signal activity using CellTiter-Glo 2.0 technology was used to understand viability in the H295R cell line at 48hr of chemical exposure. To generalize the intended target to other relatable targets, this assay endpoint is annotated to the cell cycle intended target family, where the subfamily is cytotoxicity
# as §1, with “specifications (EPA 2011, OECD 2011).” for “specifications7,13.”
row,Structure (SMILES),outcome
1,CCSC(=O)N1CCCCCC1,inactive
2,CC(C)(C)C(=O)C(Oc1ccc(Cl)cc1)n1cncn1 (stereo not given),inactive
3,CCCCC(C#N)(Cn1cncn1)c1ccc(Cl)cc1 (stereo not given),inactive

# Test system: TTR (gene 7276)
# Test: CCTE_GLTED_hTTR_0.125uM: CCTE's human Transthyretin (hTTR) Inhibition Assay, with 0.125uM TTR, Great Lakes Toxicology and Ecology Division (GLTED) Lab (AID 2284431);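 note: hits lower the fluorescence signal relative to DMSO baseline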
# Settings: not given
# Procedure, shortened: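 Activity is defined as decreased ANSA fluorescence (ex 380, em 475) from human transthyretin, 0.125uM, following 2-hour chemical exposure in a cell-free setup, with DMSO as baseline.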
row,Structure (SMILES),AC50
1,Cn1c(-c2ccccc2)cc(-c2ccccc2)[n+]1C,27.8 µM (active)
2,O=C1C2CC=CCC2C(=O)N1SC(Cl)(Cl)Cl (stereo not given),21.1 µM (active)
3,N#Cc1c[nH]cc1-c1cccc2c1OC(F)(F)O2,0.5 µM (active)
4,CCOc1nc(C(Cl)(Cl)Cl)ns1,5.26 µM (active)
5,CO/N=C(/C1=NOCCO1)c1ccccc1Oc1ncnc(Oc2ccccc2Cl)c1F,5.22 µM (active)
6,CC(C)NC(=O)N1CC(=O)N(c2cc(Cl)cc(Cl)c2)C1=O,2.51 µM (active)
7,COc1cc(Cl)c(OC)cc1Cl,4.26 µM (active)
8,COP(=S)(OC)Oc1ccc([N+](=O)[O-])c(C)c1,8.85 µM (active)
9,CCOP(=O)(OCC)Oc1nc(Cl)c(Cl)cc1Cl,0.395 µM (active)
